Here are results for 46 compounds from PubChem BioAssay AID2685 (National Center for Advancing Translational Sciences (NCATS), 2010).

Out of some 320,000 compounds screened, about 2,100 (0.66%) were called active. About 53% were inconclusive and are not listed. Calls come from the whole dose curve; as a rule, active = well fitted inhibition curve with a large enough effect in the signal ratio, with a control signal flat (not every such curve was filed as active); inconclusive = small, poorly fitted or top-dose-only effect, or effect the other way, or a change in a side signal; inactive = flat fitted curve, though single readings scatter; the % refers to the signal ratio. Shown is part of a subset that was picked to be rich in actives.
Potency is the fitted concentration of half-maximal effect.

The experiment is described as follows: qHTS Assay for Lipid Storage Modulators in Drosophila S3 Cells.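 For cell number change: cells counted by Cell Tracker Red CMTPX staining in the red channel.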 For lipid storage change, negative = inhibition: % is set by controls: 0 for no effect and ±100 for the full control effect. The note with it: BODIPY lipid droplet fluorescence, 18-24 h, cells fed with added oleic acid; cell number change: measured here: cell count max response; series mostly up to 46.1 µM; lipid storage change, negative = inhibition: at the top concentration. A digest of the protocol:
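Drosophila S3 cells loaded with oleic acid (400 uM, as added) and compounds at several concentrations; lipid droplets imaged by 488-nm laser-scanning cytometry, 500–530 nm intensity and object ratio to cell channel. Percent activity normalized to 20 uM Triacsin C.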
On the technique in general: Quantitative high-throughput screening tests each substance at several concentrations.
Consider `COc1ccccc1OCC(=O)Nc1ccc(NC(=O)COc2ccccc2OC)cc1`, for which the “lipid storage change, negative = inhibition” value is -14.2% (inactive) and the cell number change worked out at -9.29%. As for `CCN(CC)c1nc(N)nc(NS(=O)(=O)c2ccc(Cl)cc2)n1`, the “lipid storage change, negative = inhibition” value was 8.21% (inactive) and the cell number change is 7.29%. For `CCCCCCCCOC(=O)C[N+](C)(C)C/C=C(/C)Cl`, the “lipid storage change, negative = inhibition” value was 9.71% (inactive) and the cell number change worked out at 5.17%. With `Cc1ccc(-c2csc3ncnc(SCC(=O)NCc4ccc5c(c4)OCO5)c23)cc1`, the “lipid storage change, negative = inhibition” value was 4.42% (inactive) and the cell number change was -1.52%. In the case of `CCCC(=O)Nc1nc(C(=O)OCC)cs1`, the “lipid storage change, negative = inhibition” value is -10.7% (inactive) and the cell number change is -4.4%.

Regarding `COc1ccccc1NC(=O)NN1CCCCC1`, the Potency was 0.58 µM (active) and the cell number change is 17.6%.

Regarding `Cc1ncsc1C(=O)NCc1ccc(N2CCCC2=O)cc1`, the Potency is 2.59 µM (active).

With `CC(=C\C(=O)O)/C(=C/c1ccc(C)o1)C(=O)O`, the “lipid storage change, negative = inhibition” value is -2.85% (inactive) and the cell number change is -12.8%.

With `COc1cccc(/C=N/NC(=O)c2nc(-c3ccccc3)cc(-c3ccccc3)n2)c1`, the Potency was 20.6 µM (active) and the cell number change is -10.5%.

Regarding `C=CCNC(=S)N1CCN(CCN=CC2=C(O)CC(c3cccs3)CC2=O)CC1` (stereo not drawn), the “lipid storage change, negative = inhibition” value was 3.99% (inactive) and the cell number change came out at 17.2%. On to `O=C(NCCN1CCOCC1)c1cc2c(=O)n3ccccc3nc2n1Cc1ccccc1`, for which the “lipid storage change, negative = inhibition” value is 21.5% (inactive) and the cell number change turned out to be 13.8%. In the same order, the values of `CCOC(=O)c1c(NC(=O)C2CC=CCC2C(=O)O)sc(C)c1CC` (stereo not drawn) are 2.17% (inactive) and 12.8%. For the compound `N#CC(C(=O)NC1CCCCC1)=C1CCCCC1`, the “lipid storage change, negative = inhibition” value is 0.277% (inactive) and the cell number change worked out at 0.427%. The corresponding values for `COc1cccc(C(=O)COC(=O)C(C)N2C(=O)c3ccccc3C2=O)c1` (stereo not drawn) are 2.36% (inactive) and 8.05%.

With `O=C(NCC(c1ccco1)N1CCOCC1)c1ccc(F)c(F)c1` (stereo not drawn), the result was inactive and the cell number change was determined as 3.3%. Regarding `COc1ccc(CNC(=O)C(c2ccccc2F)N(C(=O)c2csnn2)C2CC2)cc1` (stereo not drawn), the “lipid storage change, negative = inhibition” value is 16.9% (inactive) and the cell number change stood at 9.27%. Consider `COc1ccc(CCNC(=O)c2ccco2)cc1OC`, for which the outcome was inactive and the cell number change was 10.7%.

With `CC(=O)Nc1cc2cc(NS(=O)(=O)c3ccc(Cl)cc3)ccc2oc1=O`, the “lipid storage change, negative = inhibition” value is -0.0147% (inactive) and the cell number change stood at 9.39%. In the case of `Cc1c(C)n(Cc2ccc(F)cc2)c2ccc(C(=O)NCCCN3CCOCC3)cc12`, the Potency was 29.1 µM (active) and the cell number change amounted to 38.2%. In the case of `COC(=O)C1(C(F)(F)F)N=C(C(F)(F)F)Nc2ccc(Cl)cc21` (stereo not drawn), the “lipid storage change, negative = inhibition” value is -2.99% (inactive) and the cell number change worked out at 5.94%. `CN1CCN(C(=O)c2cc(Cl)ccc2NC(=O)c2ccc(Cl)cc2Cl)CC1`: the “lipid storage change, negative = inhibition” value is -0.54% (inactive). For `CCCCN1C2CCCC1CC(NC(=O)c1cccc(Cl)c1)C2` (stereo not drawn), the “lipid storage change, negative = inhibition” value is -8.27% (inactive) and the cell number change is -7.62%. Turning to `CCOC(=O)c1cc(C)sc1NC(=O)CN1CCN(C(=O)c2ccco2)CC1`, the call was inactive and the cell number change was 16.2%. In the same order, the values of `CC(=O)c1ccc(CC2SC(N)=NC2=O)cc1` (stereo not drawn) are “inactive” and -4.99%.

Regarding `CN(C)CCCNC(=O)C(=O)NCC1OCCN1S(=O)(=O)c1cccs1` (stereo not drawn), the “lipid storage change, negative = inhibition” value is -20.9% (inactive) and the cell number change was 1.62%. For the compound `CCn1c(=S)sc2c(=O)n(CC(=O)Nc3ccccc3)c(C)nc21`, the “lipid storage change, negative = inhibition” value was -5.27% (inactive) and the cell number change turned out to be 22.9%. As for `COc1ccc(COC(=O)c2cccc(S(=O)(=O)N3CCCC3)c2)cc1F`, the cell number change was -0.63% and the outcome was “inactive [at 0.369 µM]”. As to `CCN=C1S/C(=C/c2ccc(-c3ccc(Cl)cc3C(=O)O)o2)C(=O)N1CC`, the “lipid storage change, negative = inhibition” value is -0.481% (inactive).

For the compound `O=S(=O)(c1ccc(Oc2ccc(Br)cc2)cc1)N1CCOCC1`, the Potency was 13 µM (active) and the cell number change is -10%. As for `O=C(CCc1nnc(COc2ccccc2)o1)NCc1ccccc1`, the “lipid storage change, negative = inhibition” value was 1.25% (inactive) and the cell number change is -8.23%. In the case of `COc1ccc(NC(=O)C#Cc2ccccc2)cc1`, the Potency is 0.92 µM (active) and the cell number change is -23.3%.

On to `N#Cc1nc(-c2cccc3ccccc23)oc1NCC#CCOC(=O)c1cccs1`, for which the Potency is 14.6 µM (active) and the cell number change is -10.2%. Turning to `Cc1ccc(-c2ccc(S(=O)(=O)NCc3ccco3)cc2)cc1`, the compound was called inactive and the cell number change worked out at 2.5%. In the case of `CCOC(=O)[C@H]1[C@H]2COc3ccc(Cl)cc3[C@@H]2N2C(=O)c3cc(C)ccc3NC(=O)[C@@]12C`, the Potency was 1.64 µM (active). For the compound `CSc1nc(=S)n(Cc2ccccc2)c(C)c1C(C)=O`, the “lipid storage change, negative = inhibition” value is 0.545% (inactive) and the cell number change was 2.19%. The corresponding values for `COc1ccc(Nc2ccc([N+](=O)[O-])cn2)cc1` are 19.4% (inactive) and 13.2%.

On to `O=C(CCc1nc2ccccc2c(=O)[nH]1)NCCN1C(=O)S/C(=C\c2ccc(Cl)cc2Cl)C1=O`, for which the “lipid storage change, negative = inhibition” value was -29.4% (inactive) and the cell number change is 1.43%. The corresponding values for `CCO[C@@H]1OC(C(=O)N2CCN(Cc3ccc4c(c3)OCO4)CC2)=C[C@H](c2csc3ccccc23)[C@H]1CCCO` are 1.93% (inactive) and -13%. Turning to `CCC(Sc1nc(C)cc(=O)[nH]1)C(=O)Nc1nc2c(s1)CCCC2` (stereo not drawn), the Potency was 14.6 µM (active) and the cell number change amounted to -8.37%. Regarding `COC(=O)COc1ccc(S(=O)(=O)N2CCCCCC2)cc1`, the “lipid storage change, negative = inhibition” value is 9.35% (inactive) and the cell number change turned out to be 19.9%. Regarding `O=C(CN1C(=O)c2ccccc2S1(=O)=O)Nc1ccccc1C(=O)NCc1ccco1`, the “lipid storage change, negative = inhibition” value was 13.6% (inactive) and the cell number change is -1.22%.

Regarding `COc1ccc2nc(NC(=S)NC(=O)c3ccco3)sc2c1`, the “lipid storage change, negative = inhibition” value is 0.215% (inactive) and the cell number change worked out at 10%. As for `C#CCN(C(=O)c1ccc(OC)c(OC2CCN(C(C)C)CC2)c1)C1CCCCC1`, the “lipid storage change, negative = inhibition” value is 14.3% (inactive) and the cell number change is 13.3%. As to `O=C(O)c1ccc(NC(=O)c2cn(-c3ccccc3)nc2-c2cccc(Cl)c2)cc1`, the result was inactive and the cell number change is 4.66%. With `COc1cc(C(=O)N(Cc2ccc(C)o2)C2CCS(=O)(=O)C2)cc(OC)c1OC` (stereo not drawn), the call was inactive and the cell number change came out at -6.11%. Consider `CC(=O)Cc1nsc(NC(=O)c2ccc(-c3cc(Cl)ccc3Cl)o2)n1`, for which the “lipid storage change, negative = inhibition” value was 12.3% (inactive) and the cell number change is 15.1%.
